Source: PubChem BioAssay (NCATS)
Inconclusive results are not listed. Activity calls are given as the source filed them. Calls come from the whole dose curve; as a rule, active = well fitted inhibition curve with a large enough effect; inconclusive = small, poorly fitted or top-dose-only effect; inactive = flat fitted curve, though single readings scatter.

Each molecule was assayed against Calcium and integrin-binding protein 1 (Homo sapiens) (UniProt Q99828) (assay: Primary qHTS for Identification of Calcium Integrin Binding Protein 1 (CIB1) Competitor (AID 1508620; note: top concentration of the series differs between compounds)). Details: CIB1-GST / FITC-alphaIIb peptide fluorescence polarization; series mostly up to 114 µM; activity change, negative = inhibition: at the top concentration.
Method in brief: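 Fluorescence polarization competition: GST-tagged CIB1 (1 uM final) preincubated with compound 15 min at room temperature, then FITC-labelled alphaIIb peptide (100 nM final) added. After 15 min at room temperature, polarization read at Ex 480/Em 540.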
% is set by controls: 0 for no effect and ±100 for the full control effect.

Sequence of Calcium and integrin-binding protein 1 (Homo sapiens) (Q99828 whole entry, looked up): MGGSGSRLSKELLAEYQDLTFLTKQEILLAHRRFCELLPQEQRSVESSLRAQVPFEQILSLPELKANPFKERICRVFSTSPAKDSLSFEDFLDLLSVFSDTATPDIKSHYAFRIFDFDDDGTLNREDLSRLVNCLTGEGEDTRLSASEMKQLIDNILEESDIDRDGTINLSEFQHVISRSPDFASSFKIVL

| SMILES | activity change, negative = inhibition |
| --- | --- |
| CCCCCCCCC(=O)N[C@H](CN1CCCC1)[C@H](O)c1ccc2c(c1)OCCO2 | 1.33% (inactive) |
| O=C(Nc1ccc(-n2nc(C(F)(F)F)cc2C(F)(F)F)cc1)c1ccncc1F | 0.188% (inactive) |
| O=S(=O)(c1ccc(Cl)cc1)N1CCN(c2ccnc3cc(Cl)ccc23)CC1 | 1.66% (inactive) |
| C=C(CCC1C(C)(O)CCC2C(C)(C)C(O)CCC12C)C(O)CO (stereo unspecified) | 2.18% [at 57.7 µM] (inactive) |
| CN(c1ccc(NC(=O)Nc2ccccc2)cc1)S(=O)(=O)c1cnn(-c2ccc(F)cc2)c1 | -4.65% (inactive) |
| C/C=C(\C)C(=O)O[C@H]1C=CC(=O)O[C@H]1/C=C/[C@@H](O)[C@H](C)O | -0.665% (inactive) |
| C[C@H](Nc1ncnc2nc[nH]c12)c1cc2cccc(Cl)c2c(=O)n1-c1ccccc1 | -2.01% (inactive) |
| Fc1ccc(N2CCCCC2)c(NC(=S)c2ccncc2)c1 | -2.3% (inactive) |
| CCC/C=C/C(=O)O[C@H]1CC(C)(C)CC2[C@@]13[C@H](O)C[C@]1(C)[C@@]2(CCC2[C@@]4(C)CC[C@H](O[C@@H]5O[C@H](C(=O)O)[C@@H](O)[C@H](O[C@@H]6O[C@H](CO)[C@H](O)[C@H](O)[C@H]6O[C@@H]6O[C@@H](C)[C@H](O)[C@@H](O)[C@H]6O[C@@H]6OC[C@](O)(CO)[C@H]6O)[C@H]5O[C@@H]5O[C@H](CO)[C@H](O)[C@H](O)[C@H]5O)C(C)(C)C4CC[C@]21C)O[C@H]3O (stereo partly specified) | 4.06% [at 12.4 µM] (inactive) |
| Cc1nc(C#Cc2ccnc(Cl)c2)c(C)n1-c1ccc(OC(F)(F)F)cc1 | 0.254% (inactive) |
| COc1ccc(N(C(=O)Nc2c(C)cccc2C)c2cc(Nc3ccc(N4CCN(C)CC4)cc3)ncn2)c(OC)c1 | 0.51% (inactive) |
